The source of these data is the supplement of paper PMC6555819.

The assay concerns VDR:RXRa (NR concentration 270 nM, RXRa partner concentration 90 nM). The assay is described as follows: PBM binding z-score (relative to random genomic background probes); higher = stronger binding; sequences stand for … in GC…GCGATTGACAGCGTAGAATGAAGG
The method, then:
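Protein-binding microarray (Agilent 4x180K custom design, double-stranded 60-nt probes: 5' GC cap, 34-nt variable region, 24-nt constant primer region; full probe sequence given). Purified or IVT nuclear receptor:RXRα heterodimers (3:1 NR:RXRα, mostly 270:90 nM) or homodimers were incubated for 1 h in PBS with 2% milk and no ligand, then detected with Alexa488 antibodies. Fluorescence from o1-orientation probes (~5 replicates averaged) was converted to z-scores against 500 random hg19 background probes. Variable regions are seed direct-repeat (DR0–DR5) sites, all their single-nucleotide variants and half-site ablations.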
In turn, CCTAGTTGGTCAAGGTCACACTCGCTATAGGTAC showed a PBM binding z-score of 3.99. In turn, TATACAGGGTCAAAGGCCAGAATACGAATGTCGA displayed a PBM binding z-score of 4.62. For CGTCCAAGGTCGGCAGGTCAGTGAAAGCGACGTG, the PBM binding z-score stood at 1.28. Take TGAATGAGATTATAAGATCAGGGAACGTTGCAAA: the PBM binding z-score is -0.491. The sequence CTCGAAAGGTCGGTTGAGGTGCGTATACGGATAA came in with a PBM binding z-score of 2.09. To AATACAGGGCCACTAGGCCAGAGTAGGTACGAAT belongs -0.225; to ATCCCAAGGTGATCGTGAGGTCGTTGATACTAAC, 2.87.

On to ATAGGTAGGTTATCGGGTCATTCAGTTTGCGCAT, for which the PBM binding z-score turned out to be 5.32. With CGTCCAAGGTCAATGCTAGGTAAGTGAAAGCATT, the PBM binding z-score turned out to be 3.62.

As for AATAGAGGGTCACTAGGCCAGAGTAGGTACGAAT, the PBM binding z-score worked out at 2.75. As for CCGACTGGGGCAAGGTTACCTTAACGCACAGCCA, the PBM binding z-score is -0.0796. For the sequence CGTCCAAGGACAGCAGGTCAGTGAAAGCGACGTG, the PBM binding z-score was -0.0699.

Sequence AGTCAAAGTTCAGGACGAGTTAACGTAAAGCACG returned a PBM binding z-score of 2.96.

In turn, TCTATTCGTTGATTAGGGCAACCGAAACAGCGGA displayed a PBM binding z-score of 0.441. For the sequence TTGCCTAGGTCAGATCGGGCCAGTATACGCTATA, the PBM binding z-score is 0.82.

In turn, AGAATGAAGTTACCAAAGATCAGGGAAACGCTTG gave a PBM binding z-score of -0.38.

In turn, ATCTCTAGGTCAGACTCAGTTCAGTGAAGAACGC came in with a PBM binding z-score of 3.36. Sequence AGAATTAGGTTACCAAAGATCAGGGAAACGCTTG returned a PBM binding z-score of 0.204. Take CAGCCAAGGTCAGGGCCAGTATAGGAGGAACGTT: the PBM binding z-score worked out at 2.4. As to TTACCAAGGTGAGCTGAGGTCGTTGACCCAACTC, the PBM binding z-score was 3.96.

In the case of TCGGGTAGGTTACCAATGGGGCATTCAGCTTTCT, the PBM binding z-score came to 0.639.

Sequence CCAGTCAGGTGAAAGGTAACTCAGTCTGGTACGC gave a PBM binding z-score of 0.52. CAAACTAGTTCAAAGGTCAAAGTCGAGCCAACCA had a PBM binding z-score of 6.02. In turn, CTCGAAAGGTCTGTTGAGGTGAGTATACGGATAA yielded a PBM binding z-score of 0.221. The sequence AATACAGGGTCACTAGGCCACAGTAGGTACGAAT gave a PBM binding z-score of 4.27.

Turning to CGAACTAGGGCATTGACAGGACAGTGAATAGTAA, the PBM binding z-score is -0.141. Then GCTTGTAGGTCAAGGTTAAGAAAGACTAAGCTAA, with 2.3.

TCTAGCAGGCCAGAGGGTCACCCAAGAGGTACGG came in with a PBM binding z-score of 1.71.

As for GCGACTGGGGCATCTGCAGGTTACCATAACTTAA, the PBM binding z-score is -0.144. Then ATATGTAGGTTACAACCGGGTCATTCAGGCTATG, with 4.56. TCTCGGAGCACACGAAGGTCAGAGCTTTCCAGAG yielded a PBM binding z-score of 0.634. CCTAGGAGGACAACAGGAGGTCAGAGCTGCCAGA returned a PBM binding z-score of 2.09. The sequence CCGACTGGGGCTAAGGTTACCATACTCAGTACGA gave a PBM binding z-score of 0.0865. To TCATATAGGTAAATGCTACGTGAAAGTCCGATCT belongs 0.947.

In the case of GCTTACGGGTAAAAGGTTATAGCATGAATAGAAT, the PBM binding z-score was found to be 1.57. As for CCTAGTTGGTCAAGGTCGCACACGCTATAGGTAC, the PBM binding z-score was determined as 1.75. Turning to ACTAGTTGGTCAGCTGAGCTCACACACAATTCGG, the PBM binding z-score was -0.299. Sequence GCTACTGGGGCAAAGCAGGTTACCATAAGGTTGG displayed a PBM binding z-score of 0.028.

Regarding AGAATGAGATTAAGATCAGGGAAACAGAATACAT, the PBM binding z-score is -0.149.

The sequence ATCTCTAGGGAAAAGTTCAGTGAATCCCGAGGAT came in with a PBM binding z-score of 0.557.
